PubChem BioAssay (NCATS)
Results filed as inconclusive are left out. Active and inactive are the calls of the source. Calls follow the shape of the dose curve; as a rule, active = well fitted curve in the direction sought with a large enough effect; inconclusive = small, poorly fitted or top-dose-only effect, or another doubt; inactive = no such curve, though single readings can be large; an effect the other way counts as inactive or inconclusive.

Each molecule was assayed against Cytochrome P450 2D6 (Homo sapiens) (UniProt P10635) (assay: qHTS Assay for Inhibitors and Substrates of Cytochrome P450 2D6 (AID 891; also: nearly all actives have a fitted effect of over 60% in size; also: potency is read from the fitted curve at half-maximal effect;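 as to activity change, negative = inhibition: luciferin methyl ether substrate demethylated by CYP2D6 with NADPH regeneration; % is scaled to controls: 0 for no effect and ±100 for the full control effect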)). Settings: recombinant CYP2D6, luciferin-ME EGE luminescence; series mostly up to 57.1 µM; activity change, negative = inhibition: at the top concentration.
Cytochrome P450 2D6 (Homo sapiens), sequence (P10635 whole entry, looked up): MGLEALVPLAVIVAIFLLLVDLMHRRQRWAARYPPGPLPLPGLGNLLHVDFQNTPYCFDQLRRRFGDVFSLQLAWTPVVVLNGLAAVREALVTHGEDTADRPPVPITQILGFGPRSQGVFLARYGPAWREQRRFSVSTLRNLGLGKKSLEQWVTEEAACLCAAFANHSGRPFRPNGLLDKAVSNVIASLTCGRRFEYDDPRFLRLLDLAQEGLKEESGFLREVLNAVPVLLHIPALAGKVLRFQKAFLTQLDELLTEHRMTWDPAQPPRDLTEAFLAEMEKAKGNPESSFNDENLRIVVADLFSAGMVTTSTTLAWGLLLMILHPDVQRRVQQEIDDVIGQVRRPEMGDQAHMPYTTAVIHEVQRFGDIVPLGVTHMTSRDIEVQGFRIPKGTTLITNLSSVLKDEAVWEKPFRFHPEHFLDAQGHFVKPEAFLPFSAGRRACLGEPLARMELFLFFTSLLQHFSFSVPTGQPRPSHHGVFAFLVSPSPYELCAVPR
Outline: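 Luminescent read-out of luciferin formed by 5 nM human CYP2D6 demethylating 30 uM Luciferin-ME EGE (Km level) over 60 min at room temperature after NADPH regeneration addition. Data normalized to full inhibition by 1.43 uM quinidine.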
For `N#CC(=C(/N)Sc1ccccc1N)/C(C#N)=C(/N)Sc1ccccc1N`, the Potency was 20 nM (active).
For `CC(C)CCC[C@@H](C)[C@@H]1CC[C@@H]2[C@H]3CC[C@H]4C[C@@H](N)CC[C@@]4(C)[C@@H]3CC[C@]21C`, the activity change, negative = inhibition was 11% [at 11.4 µM] (inactive).
`C[C@@H](COc1ccccc1)N(CCCl)Cc1ccccc1` was tested, and the Potency was 1580 nM (active).
With `CCN1CCC[C@@H](OC(=O)C(c2ccccc2)c2ccccc2)C1` the Potency was 1580 nM (active).
For `O=C1OC(=O)[C@@H]2[C@@H]1[C@@H]1CC[C@H]2O1`, the “activity change, negative = inhibition” value was 26.9% (inactive).
`CC(C)(C)c1ccc(OC(=O)Nc2ccc(O)c(C(=O)O)c2)cc1` was tested, and the activity change, negative = inhibition was 22.6% [at 11.4 µM] (inactive).

What follows are molecules tested against Cytochrome P450 2C19 (Homo sapiens) (UniProt P33261) (assay: qHTS Assay for Inhibitors and Substrates of Cytochrome P450 2C19 (AID 899; also: nearly all actives have a fitted effect of over 60% in size; also: potency is read from the fitted curve at half-maximal effect; as to activity, negative = inhibition: % is scaled to controls: 0 for no effect and ±100 for the full control effect)). Settings: recombinant CYP2C19, luciferin-H EGE luminescence; series mostly up to 57.1 µM; activity, negative = inhibition: at the top concentration.
Cytochrome P450 2C19 (Homo sapiens), sequence (P33261 whole entry, looked up): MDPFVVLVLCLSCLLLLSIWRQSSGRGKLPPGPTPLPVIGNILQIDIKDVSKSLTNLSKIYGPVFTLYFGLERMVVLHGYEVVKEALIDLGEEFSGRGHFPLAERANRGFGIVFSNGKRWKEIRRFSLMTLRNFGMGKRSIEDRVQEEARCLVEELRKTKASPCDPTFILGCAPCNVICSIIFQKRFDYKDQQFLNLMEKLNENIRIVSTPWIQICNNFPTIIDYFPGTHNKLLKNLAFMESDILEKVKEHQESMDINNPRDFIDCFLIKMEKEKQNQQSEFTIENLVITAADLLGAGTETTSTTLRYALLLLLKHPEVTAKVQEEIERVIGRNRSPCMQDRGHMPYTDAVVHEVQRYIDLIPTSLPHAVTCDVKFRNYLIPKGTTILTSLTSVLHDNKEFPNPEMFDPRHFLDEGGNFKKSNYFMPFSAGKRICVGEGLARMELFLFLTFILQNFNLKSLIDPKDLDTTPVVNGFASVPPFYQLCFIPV
Outline: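 NADPH-dependent conversion of Luciferin-H EGE (10uM, at KM) by 5nM enzyme in 50mM KPO4, 60 min at 37C following 10 min compound preincubation. Stopped with luciferin detection buffer; luminescence read after 20 min.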
With `CC(C)CCC[C@@H](C)[C@@H]1CC[C@@H]2[C@H]3CC[C@H]4C[C@@H](N)CC[C@@]4(C)[C@@H]3CC[C@]21C` the activity, negative = inhibition was 61.6% [at 11.4 µM] (inactive).
With `N[C@H](CCC(=O)N[C@H](CSN=O)C(=O)NCC(=O)O)C(=O)O` the Potency was 1580 nM (active).
In the case of `O=NN(Cc1ccc(Cl)cc1)[C@@H](C(=O)O)c1ccccc1`, the Potency is reported as 398 nM (active).
For `C=C(CO)[C@H]1Cc2c(ccc3c2O[C@H]2COc4cc(OC)c(OC)cc4[C@@H]2C3=O)O1`, the Potency was 5010 nM (active).
With `C[C@@]12CC[C@H]3[C@H](CC=C4C[C@@H](O)CC[C@@]43C)[C@@H]1CC[C@@H]2N(CCO)CCO` the activity, negative = inhibition was 79.2% [at 11.4 µM] (inactive).
With `C[C@@H]1OC=C2[C@@H](O)[C@H]3O[C@H]3C(=O)[C@@]23[C@H]1[C@H]1C2=C([C@@H](O)[C@H]4O[C@@H]4C2=O)[C@@H]3O[C@@H]1C` the activity, negative = inhibition was 53.9% [at 11.4 µM] (inactive).
`C=C(Br)CN(C)CC(=C)Br` was tested, and the activity, negative = inhibition was 46.7% [at 11.4 µM] (inactive).
`C[C@H](CCC(=O)O)[C@H]1CC[C@]2(C)[C@@H]3C(=O)C[C@H]4C(C)(C)[C@@H](O)CC[C@]4(C)[C@H]3C(=O)C[C@@]12C` was tested, and the activity, negative = inhibition was 60.6% [at 11.4 µM] (inactive).
With `Cc1ccc(C(=O)O[C@@H](C(=O)O)[C@@H](OC(=O)c2ccc(C)cc2)C(=O)O)cc1` (tested in a mixture with another compound) the “activity, negative = inhibition” value was 95.9% (inactive).

Each molecule was assayed against Alpha-galactosidase (Coffea arabica) (UniProt Q42656) (assay: Counterscreen for Glucocerebrosidase Inhibitors: qHTS Assay for Coffee Bean alpha-Galactosidase at pH 4.5 (AID 957;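 also: plate controls were enzyme alone for no effect and no enzyme for full effect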)). Settings: purified coffee bean alpha-galactosidase, fluorogenic substrate; series mostly up to 76.9 µM; activity change, negative = inhibition: at the top concentration.
Alpha-galactosidase (Coffea arabica), sequence (Q42656 whole entry, looked up): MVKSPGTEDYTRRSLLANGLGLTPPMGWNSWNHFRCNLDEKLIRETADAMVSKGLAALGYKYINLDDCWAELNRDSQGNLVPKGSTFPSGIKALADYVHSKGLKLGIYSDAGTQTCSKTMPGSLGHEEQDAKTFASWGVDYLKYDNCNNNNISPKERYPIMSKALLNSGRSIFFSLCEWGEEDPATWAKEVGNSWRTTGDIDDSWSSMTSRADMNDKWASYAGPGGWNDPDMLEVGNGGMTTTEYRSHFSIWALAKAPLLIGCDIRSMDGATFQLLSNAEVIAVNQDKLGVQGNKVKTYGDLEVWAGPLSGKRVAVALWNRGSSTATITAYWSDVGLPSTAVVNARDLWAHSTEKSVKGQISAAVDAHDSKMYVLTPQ
Outline: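 Quantitative HTS of compounds (0.7 nM to 77 uM) against coffee bean alpha-galactosidase at pH 4.5, measuring 4-methylumbelliferone fluorescence released from 80 uM substrate.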
For `CCN(Cc1ccncc1)C(=O)[C@@H](CO)c1ccccc1`, the “activity change, negative = inhibition” value was 1.95% (inactive).
In the case of `N#CC(=C(/N)Sc1ccccc1N)/C(C#N)=C(/N)Sc1ccccc1N`, the “activity change, negative = inhibition” value is reported as -3.74% (inactive).
With `CC[C@@H]1CN2CCc3cc(OC)c(OC)cc3[C@H]2C[C@@H]1C[C@@H]1NCCc2cc(OC)c(OC)cc21` the “activity change, negative = inhibition” value was -1% (inactive).
`N[C@H](CCC(=O)N[C@H](CSN=O)C(=O)NCC(=O)O)C(=O)O` was tested, and the “activity change, negative = inhibition” value was 0.133% (inactive).
`Nc1ncnc2c1nc(Br)n2[C@@H]1O[C@H]2COP(=O)(O)O[C@@H]2[C@H]1O` was tested, and the “activity change, negative = inhibition” value was 0.678% (inactive).
With `NC[C@H](O)C1CCCCCCC1` the “activity change, negative = inhibition” value was -1.27% (inactive).
With `COC(=O)[C@H]1[C@H]2C[C@H]3c4[nH]c5ccccc5c4CCN3C[C@@H]2CC[C@@H]1O` the outcome was “inactive”.
For `CN(C)C/C=C(\c1ccc(Br)cc1)c1cccnc1`, the “activity change, negative = inhibition” value was -0.498% (inactive).
In the case of `CC(C)[C@@H]1NC(=O)[C@H](CCCCN)NC(=O)[C@H](Cc2c[nH]c3ccccc23)NC(=O)[C@H](Cc2ccc(O)cc2)NC(=O)[C@H](C)N(C)C(=O)[C@H](Cc2ccccc2)NC1=O`, the “activity change, negative = inhibition” value is reported as -0.755% (inactive).
`NC(=NCc1ccc(Cl)c(Cl)c1)NC(=O)c1nc(Cl)c(N)nc1N` was tested, and the “activity change, negative = inhibition” value was -0.642% (inactive).
With `C[C@@H](COc1ccccc1)N(CCCl)Cc1ccccc1` the “activity change, negative = inhibition” value was -6.1% (inactive).
In the case of `C[C@@](N)(C(=O)O)c1ccc(C(=O)O)cc1`, the “activity change, negative = inhibition” value is reported as 1.08% (inactive).
In the case of `COc1ccc2c(c1)CCC1C2CC[C@]2(C)[C@H](NCCCCCCN3C(=O)C=CC3=O)CC[C@@H]12` (stereo partly specified), the “activity change, negative = inhibition” value is reported as 2.09% (inactive).
For `CC(C)C[C@H](NC(=O)[C@@H]1O[C@H]1C(=O)O)C(=O)NCCCCN=C(N)N`, the “activity change, negative = inhibition” value was 1.4% (inactive).
For `O=C1OC(=O)[C@@H]2[C@@H]1[C@@H]1CC[C@H]2O1`, the “activity change, negative = inhibition” value was 4.14% (inactive).
With `COc1c2c(nc3ccccc13)O[C@@H]([C@@](C)(O)CO)C2` the “activity change, negative = inhibition” value was -1.86% (inactive).
With `Nc1ncnc2c1ncn2[C@@H]1O[C@@H](C(=O)NC2CC2)[C@H](O)[C@@H]1O` the “activity change, negative = inhibition” value was -0.751% (inactive).
In the case of `CC(C)(C(=O)O)c1ccc([C@@H](O)CCCN2CCC(C(O)(c3ccccc3)c3ccccc3)CC2)cc1`, the “activity change, negative = inhibition” value is reported as 1% (inactive).
For `CC(=O)O[C@@H]1[C@H]([N+]2(C)CCCCC2)C[C@@H]2[C@@H]3CC[C@@H]4C[C@@H](OC(C)=O)[C@H]([N+]5(C)CCCCC5)C[C@@]4(C)[C@H]3CC[C@]21C`, the “activity change, negative = inhibition” value was -0.915% (inactive).
For `Oc1ccc(/C=C\c2cc(O)cc(O)c2)cc1`, the “activity change, negative = inhibition” value was -8.11% (inactive).
In the case of `CC(C)(Oc1ccc([C@@H]2CC2(Cl)Cl)cc1)C(=O)O`, the “activity change, negative = inhibition” value is reported as -2.9% (inactive).
